Compounds without any hit were thinned out: in the full panel of roughly 83,000, 20% have a hit.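 96-well plates, one dose, 48 hours. Percent growth reported; active if below 10.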 Calls of active or inactive are those of the source.
How the values were obtained:
Assay in all cases: NCI-60 one-dose screen, 48 h (100 = growth as untreated, 0 = no growth, -100 = all killed)
Details in all cases: 10 µM
[1] = tested on: DU-145 prostate
[2] = tested on: K-562 leukemia
[3] = tested on: MALME-3M melanoma
[4] = tested on: MDA-MB-231 breast
[5] = tested on: RXF 393 renal
[6] = tested on: SF-268 CNS
[7] = tested on: SF-295 CNS
[8] = tested on: SF-539 CNS
[9] = tested on: M14 melanoma
[10] = tested on: HCT-15 colon
[11] = tested on: HT29 colon
[12] = tested on: SNB-75 CNS
[13] = tested on: SNB-19 CNS
[14] = tested on: U251 CNS
[15] = tested on: PC-3 prostate
[16] = tested on: SK-MEL-5 melanoma
[17] = tested on: UACC-62 melanoma
[18] = tested on: LOX IMVI melanoma
[19] = tested on: SK-MEL-28 melanoma

Measured: growth

Cc1cc(CSc2ccccc2C(=O)N2CC=C(c3ccccc3)CC2)on1
inactive: [1] 107% | [2] 89.1% | [3] 95.8% | [4] 95.3% | [5] 107% | [6] 108% | [7] 99.6% | [8] 92.9% | [9] 108% | [10] 95.2% | [11] 84.2% | [12] 90.3% | [13] 104% | [14] 98.7% | [15] 82.9% | [16] 97.5% | [17] 90.4% | [18] 92.1% | [19] 98.1%

COc1ccc(/C=C/c2nnc(/C=C/c3ccc(OC)c(OC)c3)o2)cc1OC
active: [8] -11.8% | [9] 5.44% | [11] -7.7% | [16] 2.81% | [17] 9.17% | [18] 4.41%
inactive: [1] 49.2% | [2] 14.8% | [3] 57.1% | [4] 17.8% | [5] 27.4% | [6] 41.9% | [7] 12.5% | [10] 21.6% | [12] 38.4% | [13] 14.8% | [14] 16.2% | [15] 31.5% | [19] 30.6%

COc1ccc(/C=C/C(=O)C(=O)/C=C/c2ccc(OC)c(OC)c2)cc1OC
inactive: [1] 22.5% | [3] 54.5% | [6] 13.2% | [7] 73.8% | [12] 64.9% | [13] 33.1% | [15] 43.6% | [16] 77.9%
active: [2] 7.11% | [4] 2.99% | [5] -63.3% | [8] 6.56% | [9] -10.5% | [10] -3.56% | [11] -35.2% | [14] 6.4% | [17] -10.8% | [18] -66.4% | [19] -9.43%

COc1cc(-c2csc(NC(=O)Nc3ccc(Cl)c(C(F)(F)F)c3)n2)cc(OC)c1OC
active: [3] -28.1% | [4] -32.2% | [5] -6.49% | [7] -34.7% | [8] 5.05% | [9] -4.86% | [11] 4.27% | [12] -7.01% | [14] -9.73% | [15] -0.311% | [16] -79.9% | [17] 1.56% | [18] -19.2%
inactive: [1] 14.4% | [2] 14.2% | [6] 21.3% | [10] 10.5% | [13] 13.2% | [19] 15.3%

O=C(CCNC(=O)c1nc(-c2ccccc2)n(-c2ccc(Cl)cc2)n1)NO
inactive: [1] 102% | [2] 105% | [3] 97.4% | [4] 102% | [5] 99.6% | [6] 93.9% | [7] 99% | [8] 84.6% | [9] 97% | [10] 104% | [11] 89.8% | [12] 99.1% | [13] 102% | [14] 96.1% | [15] 89.6% | [16] 103% | [17] 100% | [18] 98.5% | [19] 101%

COc1cc2c3c(n(C4CCN(C)CC4)c(=O)c2cc1OC)-c1cc2c(cc1C3=O)OCO2
active: [8] -55.5% | [17] -25.6% | [18] 8.68%
inactive: [1] 78.4% | [2] 81.2% | [3] 89.5% | [4] 43.6% | [5] 68.2% | [6] 50.5% | [7] 46.7% | [9] 60.9% | [10] 71.5% | [11] 39.7% | [12] 60.1% | [13] 59.6% | [14] 35.5% | [16] 57.7% | [19] 107%

COc1ccc(C(c2ccc(OCCN(C)C)cc2)c2cc3ccccc3c3ccccc23)cc1 (configuration not stated)
active: [2] -29.9% | [3] -43.4% | [9] -72.3% | [10] -30.9% | [11] -7.37% | [17] -47.8% | [18] -81% | [19] -77.8%
inactive: [1] 34.2% | [4] 17.1% | [5] 49.5% | [6] 67.3% | [7] 58% | [8] 66.9% | [12] 86.8% | [13] 65% | [14] 16.6% | [15] 60.7% | [16] 58.6%

CCC(C)[C@H](NC(C)=O)C(=O)N[C@@H](CCCNC(=N)N)C(=O)N[C@@H](CCCCN)C(=O)N[C@@H](CC1CCC(O)CC1)C(=O)NC(C(=O)N[C@@H](CCSC)C(=O)N[C@@H](CCCNC(=N)N)C(=O)N[C@@]1(C)CCC/C=C\CCC[C@@](C)(C(=O)NC(C(=O)N[C@@H](CCC(=O)O)C(=O)N[C@@H](CC(C)C)C(=O)N[C@H](C(=O)N[C@@H](CCC(=O)O)C(N)=O)C(C)C)[C@@H](C)O)NC(=O)[C@H](CCC(N)=O)NC(=O)[C@H](CC(C)C)NC(=O)[C@H](CC(C)C)NC1=O)[C@@H](C)O (some centres not stated)
inactive: [1] 93.7% | [2] 95.4% | [3] 102% | [4] 98.8% | [5] 86.4% | [6] 47.9% | [7] 101% | [8] 97.7% | [9] 75.6% | [10] 100% | [11] 90.6% | [12] 107% | [13] 110% | [14] 98.9% | [15] 99.1% | [16] 102% | [17] 99.6% | [18] 109% | [19] 94.6%

O=C1c2c(c3c4ccccc4n(CCCCCCN4CCOCC4)c3c3[nH]c4ccccc4c23)C(=O)N1O
inactive: [1] 109% | [3] 117% | [4] 48.5% | [5] 90.3% | [6] 92.9% | [7] 108% | [8] 92.4% | [9] 81.9% | [10] 16.5% | [11] 24.3% | [12] 74.9% | [13] 97% | [16] 23.4% | [17] 82.7% | [19] 118%
active: [2] -32.9% | [14] -23.2% | [18] -88.4%

C[C@@H](C[C@H](CCO)c1ccccc1)c1ccc2ccccc2c1
active: [1] -40.9% | [2] -35.2% | [3] -87.6% | [4] -73.6% | [5] -87.4% | [6] -70.4% | [7] -89.2% | [8] -82.7% | [9] -84.2% | [10] -75% | [11] -72.8% | [12] -8.12% | [13] -78.3% | [14] -95% | [15] -89.2% | [16] -87.9% | [17] -76.2% | [18] -94.5% | [19] -79.3%

CCn1c(SCCc2ccccc2)nnc1-c1nn(-c2ccc(Cl)cc2Cl)c(-c2ccc(Cl)cc2)c1C
inactive: [1] 84.7% | [2] 48.1% | [3] 96% | [4] 81.1% | [5] 66% | [6] 77.4% | [7] 65.7% | [8] 85.9% | [9] 72.8% | [10] 45.6% | [11] 67.2% | [12] 90.7% | [13] 76.7% | [14] 54.7% | [15] 39.8% | [16] 74.3% | [17] 68.6% | [18] 63.8% | [19] 79.2%
